Measured values: PubChem BioAssay AID2283134 (EPA ToxCast)
Results filed as inconclusive are left out. Active and inactive are the calls of the source. The calls were made as follows: active = hit-call score of the fitted dose curve at least 0.9, where 1 is the maximum; inconclusive = response in the unintended direction; inactive = score below 0.9.

What follows are molecules tested against human Checkpoint Kinase 1 (CHK1), CHEK1 (gene 1111) (UniProt O14757) (assay: NVS_ENZ_hCHK1: NovaScreen (NVS) Enzymatic Assay for human Checkpoint Kinase 1 (CHK1)).
Description: NVS_ENZ_hCHK1 is a biochemical, single-readout assay that uses extracted gene-proteins in a cell-free assay. Measurements were taken 1 hour after chemical dosing in a 96-well plate.NVS_ENZ_hCHK1 is one of one assay component(s) measured or calculated from the NVS_ENZ_hCHK1 assay. It is designed to make measurements of enzyme activity, a form of enzyme reporter, as detected with fluorescence intensity signals by Fluorescence and electrophoretic mobility shift technology.Data from the assay component NVS_ENZ_hCHK1 was analyzed into 1 assay endpoint. This assay endpoint, NVS_ENZ_hCHK1, was analyzed in the positive analysis fitting direction relative to DMSO as the negative control and baseline of activity. Using a type of enzyme reporter, loss-of-signal activity can be used to understand changes in the enzymatic activity as they relate to the gene CHEK1. Furthermore, this assay endpoint can be referred to as a primary readout, because this assay has produced multiple assay endpoints where this one serves a enzymatic activity function. To generalize the intended target to other relatable targets, this assay endpoint is annotated to the kinase intended target family, where the subfamily is serine/threonine kinase. […]

Chain of human Checkpoint Kinase 1 (CHK1), CHEK1 (gene 1111) (O14757 whole entry, looked up): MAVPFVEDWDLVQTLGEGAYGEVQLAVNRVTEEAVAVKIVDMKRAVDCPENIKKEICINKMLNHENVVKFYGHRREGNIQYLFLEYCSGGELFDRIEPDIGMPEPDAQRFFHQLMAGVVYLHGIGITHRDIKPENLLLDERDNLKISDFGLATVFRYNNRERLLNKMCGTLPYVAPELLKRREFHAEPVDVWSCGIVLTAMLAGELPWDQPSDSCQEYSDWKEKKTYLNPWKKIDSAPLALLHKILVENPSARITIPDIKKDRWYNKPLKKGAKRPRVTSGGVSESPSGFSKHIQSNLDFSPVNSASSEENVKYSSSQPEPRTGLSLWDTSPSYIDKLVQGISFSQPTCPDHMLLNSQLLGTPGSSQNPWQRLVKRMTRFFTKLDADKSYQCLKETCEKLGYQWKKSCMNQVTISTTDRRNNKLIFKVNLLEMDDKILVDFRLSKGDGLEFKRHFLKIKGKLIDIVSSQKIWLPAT

Q: `N#Cc1c(Cl)c(Cl)c(Cl)c(C#N)c1Cl` was tested. Which outcome did it give?
A: inactive
